From PubChem BioAssay AID504834 (National Center for Advancing Translational Sciences (NCATS), 2011) come the findings set out here.

The whole screen tested about 320,000 compounds, of which about 22,000 (6.9%) were called active. Not shown: some 27% with an inconclusive outcome. The call rests on the fitted dose curve; in most records, active means well fitted inhibition curve with a large enough effect; inconclusive means small, poorly fitted or top-dose-only effect, or another doubt; inactive means no such curve, though single readings can be large or run the other way. The list comes from a sample in which actives are over-represented; it also holds similar structures and randomly drawn compounds. Where a call stands in place of a potency, no number is given.
Potency means the concentration at half of the fitted maximal effect.

This test is described as follows: Primary qHTS for delayed death inhibitors of the malarial parasite plastid, 96 hour incubation. The following applies: P. falciparum luciferase reporter growth; series mostly up to 28.7 µM. The essentials: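 96 h incubation, 37 C, 5% CO2, of luciferase-reporter P. falciparum-infected RBCs (2% hematocrit, 0.05% parasitemia final) with test compounds; endpoint luminescence.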
As to `Oc1ccc(Cl)c2c1CCC2`, the Potency entry is “inactive”. Under `CCOc1ccccc1-c1cc(C(=O)N/N=C(\C)c2cccnc2)c2ccccc2n1` stands “inactive”; under `Cc1ccc2c(c1)N(CC(=O)NCCCN1CCCCC1)C(=O)c1cccnc1O2`, 9.28 µM (active); under `COc1ccc(NC(=O)C2=CC(c3ccc(OC)c(OC)c3)=NS(=O)(=O)N2C)cc1`, “inactive”. Under `CCOCCCNc1c(CC)c(C)c(C#N)c2nc3ccccc3n12` stands “inactive”. For the compound `COC(=O)Cn1cnc2scc(-c3ccc(C)c(C)c3)c2c1=O`, the Potency is 10.4 µM (active). In the case of `COc1ccccc1CNC(=O)COC(=O)c1sc(C)nc1C` it was “inactive”; in that of `CC1CN(CC(=O)NC(C)c2ccccc2)CC(C)O1` (stereo unspecified), “inactive”. Under `CCn1c(C)cc(=O)cc1-c1ccc(Cl)cc1` stands “inactive”; under `Cc1ccc(S(=O)(=O)c2c(N)n(C)c3nc4ccccc4nc23)cc1`, 0.928 µM (active); under `COc1ccc(CN2C(=O)CN=C2Nc2ccc(C)cc2C)cc1`, “inactive”. Under `CCOC(=O)N1CCN(C(=O)c2ccc3c(=O)n(CCc4ccc(OC)c(OC)c4)c(=O)[nH]c3c2)CC1` stands 2.62 µM (active).

On to `CCc1cccc(NC(=O)COC(=O)c2cc(=O)c3ccccc3o2)c1`, for which the Potency entry is “inactive”. For the compound `COc1cc(OC)cc(-c2c(-c3ccc(F)cc3)c3cc(-c4ccc5cc[nH]c5c4)ccc3n2C)c1`, the Potency is 5.22 µM (active).

For `CCOC(=O)c1cc2ccccc2n1CC(=O)c1ccccc1`, the Potency result was “inactive”. In the case of `CSc1ccccc1NC(=O)c1cc(Cl)sc1Cl` it was “inactive”. In the case of `CSc1ccc(S(=O)(=O)NCC(=O)OCC(=O)NC2(C#N)CCCCC2)cc1[N+](=O)[O-]` it was “inactive”.

With `COc1cccc(COC(=O)C2CCN(S(=O)(=O)c3cccs3)CC2)c1OC`, the Potency result was “inactive”. In the case of `Cn1c(=O)c2c(nc(NCc3ccccc3)n2CC(N)=O)n(C)c1=O` it was “inactive”; in that of `COc1ccc(N(C)S(=O)(=O)c2cccc3nsnc23)cc1`, “inactive”; in that of `CC(=O)Nc1ccc(Nc2cc(C)nc(Nc3ccc(NC(C)=O)cc3)n2)cc1`, 2.94 µM (active). As to `O=[N+]([O-])c1ccc(N=Cc2c(O)ccc3ccccc23)cc1`, the Potency entry was “inactive”. Under `c1ccc(-n2ncc3c(N4CCCC4)ncnc32)cc1` stands “inactive”; under `CSc1sc(C(=O)NNC(=O)c2ccc(Cl)cc2)c2c1C=CCC2`, “inactive”; under `Cc1ccc(NS(=O)(=O)c2c(C)[nH]c(C)c2C(=O)N2CCCCC2)c(C)c1`, “inactive”. Under `COc1cccc(C2CC(c3ccccc3)=NN2S(=O)(=O)c2ccccc2)c1OC` (stereo unspecified) stands “inactive”; under `COC(=O)CNC(=O)c1ccccc1F`, “inactive”. With `C=CCn1c(SCC(=O)NC)nnc1C12CC3CC(CC(C3)C1)C2`, the Potency is 11.7 µM (active).

With `COc1cccc(C(=O)NC(=O)Nc2nc(C)cc(C(F)(F)F)n2)c1`, the Potency entry was “inactive”. As to `O=C(Nc1sc2c(c1C(=O)O)CCC2)c1ccccc1F`, the Potency result is “inactive”.

On to `Cn1cc(C(=O)c2ccc(Cl)cc2Cl)cc1C(=O)NN`, for which the Potency result was “inactive”. Under `COc1cc(C(=O)N/C(=C\c2cn(C)c3ccccc23)C(=O)N2CCOCC2)cc(OC)c1OC` stands “inactive”.

In the case of `NNC(=O)c1ccc(COCC(F)(F)C(F)F)cc1`, the Potency result was “inactive”. With `CCCOC(=O)c1[nH]c2c(c1C)C(=O)CC(c1cc(OC)c(OC)c(OC)c1)C2` (stereo unspecified), the Potency was 11.7 µM (active). Turning to `CC(=O)c1ccc(OCC(O)CN2CCN(S(=O)(=O)c3cccc(Br)c3)CC2)cc1` (stereo unspecified), the Potency result is “inactive”. As to `Cc1cc(/C=C2/SC(=O)N(CC(=O)N3CCCC3)C2=O)c(C)n1C`, the Potency result is “inactive”. Consider `CC(NS(=O)(=O)c1ccc(Cl)cc1)C(=O)Nc1ccc2c(c1)OCCO2` (stereo unspecified), for which the Potency result was “inactive”. For the compound `COc1ccc(CNC(=O)COC(=O)c2ccc(C)c(S(=O)(=O)N3CCOCC3)c2)cc1OC`, the Potency entry was “inactive”. Under `Cc1c(NC(=S)Nc2ccccc2)c(=O)n(-c2ccccc2)n1C` stands “inactive”; under `COc1ccccc1NC(=O)COC(=O)Cc1ccc(S(=O)(=O)N2CCCCC2)s1`, “inactive”. Under `O=S(=O)(Nc1ccc(-n2cnnn2)cc1)c1ccc(Cl)cc1` stands “inactive”. For the compound `CCOC(=O)c1sc(NC(=O)CSc2nc3c(c(=O)n2-c2ccccc2)SCC3)c(C(=O)OCC)c1C`, the Potency is 3.7 µM (active). `CC1CCCCN1S(=O)(=O)c1ccc(C(=O)Nc2nnc(-c3cccs3)o2)cc1` (stereo unspecified): the Potency entry is “inactive”. As to `S=C(NCc1ccco1)NCc1ccccc1Cl`, the Potency entry is “inactive”.

For `Nc1nc(SCC(=O)Nc2ccc(Cl)cc2C(F)(F)F)n[nH]1`, the Potency result is “inactive”. In the case of `COc1cccc(NC(=O)c2cc(S(=O)(=O)N3CCc4ccccc43)cn2C)c1` it was “inactive”; in that of `CCOC(=O)CNC(=O)CN1C(=O)CCSc2ccccc21`, 11.7 µM (active); in that of `COc1ccc(C(CNC(=O)c2cccc(S(=O)(=O)Nc3ccccc3Cl)c2)N2CCOCC2)cc1` (stereo unspecified), “inactive”. Under `O=C(c1ccc(S(=O)(=O)N2CCCC2)cc1)N1CCN(c2ccccc2F)CC1` stands 4.65 µM (active); under `O=C(COC(=O)CNC(=O)C1CCCCC1)NCc1ccccc1`, “inactive”. Under `Cc1ccc(S(=O)(=O)NCCC(=O)NNC(=O)C2COc3ccccc3O2)cc1` (stereo unspecified) stands “inactive”; under `CCOCC(=O)Nc1sc2c(c1C(=O)OCC)CCCC2`, “inactive”. For the compound `C#CCOCCOCCOCCNc1nc(N2CCN(C(=O)CCCCCCCCCCNC(=O)Cn3cc(CCCCCN)nn3)CC2)nc(N2CCN(C(=O)CCCCCCCCCCNC(=O)[C@H](CO)n3cc(CCCSC)nn3)CC2)n1`, the Potency was 1.47 µM (active).

For the compound `CC(=O)COc1ccc2c(-c3ccccc3)cc(=O)oc2c1`, the Potency result was “inactive”. In the case of `COc1cc(Cl)ccc1OCc1cc(C(=O)N2CC[C@@H]3CCCC[C@H]3C2)no1` it was “inactive”; in that of `COc1cccc(-c2noc(C3CCCN(C(=O)c4ccc(F)cc4)C3)n2)c1` (stereo unspecified), “inactive”; in that of `CCOC(=O)c1cn(CC)c2cc(F)c(F)cc2c1=O`, “inactive”. For the compound `Cc1cc(N=Nc2ccc3ccccc3c2)ccc1O`, the Potency result was “inactive”. In the case of `OC(CNCc1ccc2c(c1)OCO2)COc1ccccc1` (stereo unspecified), the Potency entry is “inactive”. On to `CC1(C)Cc2cccc(OCC(=O)N3CCN(c4ccc([N+](=O)[O-])cc4)CC3)c2O1`, for which the Potency was 5.22 µM (active). Under `CCOC(=O)CN/C=C(\C#N)c1ccc(F)cc1` stands “inactive”. For the compound `CC(=O)c1ccc(NC(=O)C2CCCN2S(=O)(=O)c2cccs2)cc1` (stereo unspecified), the Potency entry was “inactive”. Under `c1ccc2c(c1)C(=NC1CCCCC1)NC2=NC1CCCCC1` stands 2.94 µM (active); under `Brc1ccc(OCCn2ccnc2)cc1`, “inactive”. Under `CCCn1c(N)c(N(CCOC)C(=O)C2CCCC2)c(=O)[nH]c1=O` stands “inactive”; under `CC1Cc2cc(/C(O)=C3\C(=O)C(=O)N(Cc4cccnc4)C3c3ccccc3F)ccc2O1` (stereo unspecified), “inactive”. In the case of `Cc1cc(C)cc(Oc2c(C(F)(F)F)oc3cc(OCC(=O)O)ccc3c2=O)c1` it was “inactive”; in that of `O=C(O)c1ccccc1C(=O)NC1=NN(c2ccccc2)CC1`, “inactive”. As to `CC1CCN(CCC(=O)Nc2ccccc2)CC1`, the Potency entry is “inactive”. Under `CC(=O)OCC(COC(C)=O)OC(C)=O` stands “inactive”; under `Cc1ccccc1NC(=O)c1cc(S(=O)(=O)Nc2cccc(C(=O)O)c2)ccc1Cl`, “inactive”.

Regarding `CCOC(=O)N1CCN(Cc2nc3cc(NC(C)=O)ccc3n2C)CC1`, the Potency result was “inactive”. In the case of `Cc1ccccc1-n1c(C)cc(/C=C2\NC(=O)NC2=O)c1C` it was “inactive”; in that of `Cc1ccc(SCC(=O)NNC(=O)c2ccc(S(C)(=O)=O)cc2)cc1`, “inactive”; in that of `O=C(O)c1ccccc1-c1ccccc1C(=O)Nc1ccccc1Br`, “inactive”. Under `CC(C)c1nccn1S(=O)(=O)c1cc([N+](=O)[O-])ccc1Cl` stands 11.7 µM (active); under `O=[N+]([O-])c1cccc(Nc2c3ccccc3nc3ccccc23)c1`, “inactive”; under `C[C@@H]1CC[C@@]2(OC1)O[C@H]1C[C@H]3[C@@H]4CC=C5C[C@@H](O)[C@H](O)C[C@]5(C)C4CC[C@]3(C)[C@H]1[C@@H]2C` (stereo partly specified), “inactive”. Under `CN(CC(=O)Nc1ccc(N2CCOCC2)cc1)CC(=O)Nc1ccccc1[N+](=O)[O-]` stands “inactive”.

Regarding `O=C1c2cccc3cccc(c23)C(=O)N1c1cccc(O)c1`, the Potency result was “inactive”. Under `CCN(CC(=O)Nc1c(F)cccc1F)C(=O)c1ccc(Sc2nncn2C)c([N+](=O)[O-])c1` stands “inactive”. Under `COc1ccc(-c2nn(-c3ccccc3)cc2/C=N/Nc2ccccn2)cc1OC` stands 3.7 µM (active). Under `CC(=O)c1cccc(CN2CCC(CO)(Cc3ccccc3)CC2)c1` stands “inactive”; under `N#CCCN(C(=O)COC(=O)c1ccc(S(=O)(=O)N2CCCCCC2)cc1)c1ccccc1`, “inactive”; under `CCN(CC)C(=O)C1CCC(C)(C(=O)O)C1(C)C` (stereo unspecified), “inactive”.

Take `CN1CCN(NC(=O)Nc2ccc(Br)cc2)CC1`: the Potency result is “inactive”. Under `Cc1cc(NS(=O)(=O)c2ccccc2)no1` stands “inactive”. In the case of `O=C1N=C(N2CCc3ccccc3C2)S/C1=C\c1ccc(O)cc1` it was 11.7 µM (active). In the case of `Cc1ccc(NC(=O)CCCNC(=O)c2ccc(Cl)cc2)cc1S(=O)(=O)N1CCOCC1` it was “inactive”.

In the case of `Cc1c(-c2nn(C)c(=O)c3ccccc23)oc2ccc(F)cc2c1=O`, the Potency was 4.15 µM (active). Under `CCOC(=O)c1c(-c2ccccc2)csc1NC(=S)NC(=O)c1ccccc1` stands “inactive”. As to `O=c1oc2c(CN3CCCCC3)c(O)ccc2c2c1CCCCC2`, the Potency is 10.4 µM (active). In the case of `NC(=O)C1CCN(CC(O)CSc2ccc(F)cc2)CC1` (stereo unspecified) it was “inactive”; in that of `COc1cc(OC)nc(S(C)(=O)=O)n1`, 11.7 µM (active); in that of `S=C(NCc1ccco1)Nc1ccc2c(c1)OCCO2`, “inactive”. In the case of `Nc1c(N(Cc2ccco2)C(=O)c2cccc(F)c2)c(=O)[nH]c(=O)n1Cc1ccccc1` it was “inactive”; in that of `Cc1ccc(NC(=O)C/C(N)=N/O)cc1Cl`, “inactive”; in that of `Cc1ccccc1C1CC(c2cccs2)=NN1S(C)(=O)=O` (stereo unspecified), “inactive”. In the case of `CCOc1ncccc1C(=O)NCCc1ccc(OC)cc1` it was “inactive”. In the case of `COc1ccc(CNc2ncnc3ccccc23)cc1`, the Potency result is “inactive”. Take `O=C(CS(=O)(=O)Cc1ccccc1)NCC1CCCO1` (stereo unspecified): the Potency was 2.94 µM (active).
